High-throughput results: PubChem, National Center for Advancing Translational Sciences (NCATS)
Rows were chosen to be rich in hits. Some 7.9% of all compounds tested hit in one or more screens of this group.
FMDV inh: antivirals against foot and mouth disease virus | FMDV antiviral cell-based qHTS | AID 1159524 | 410,000 compounds, 1.2% hits | Potency, µM (series often up to 57.9 µM), actives largely listed as inhibitors; calls by dose curve; tested in HEK293T cells; also: read-out not given here; nearly all actives have a fitted effect of over 45% in size
HCMV antiviral: human cytomegalovirus inhibition | activity change, negative = inhibition, % at 57.5 µM | HFF cells, HCMV-luciferase reporter, 72 h; active compounds read low | 410,000 compounds, 4.5% hits; in the data active = activity change below about -60%; inconclusive = no clear call, values can overlap the other calls; inactive = above about -39%
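After 16 h attachment at 37C, HFF cells received test compound and HCMV-luciferase (1 PFU/cell); reporter luminescence read 72 h later, data normalized against buffer-only and known inhibitor Salinomycin.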
Lassa entry inh: inhibitors of Lassa virus binding or cell entry. Lassa virus pseudotype entry inhibition, cell reporter. Potency, µM (doses to about 37.9 µM), most hits filed as inhibitors. 300,000 compounds, 1.2% hits; calls by dose curve; tested in HEK293 cells; also: nearly all actives have a fitted effect of over 50% in size
MARV entry inh: blocks Marburg virus binding to or entry into cells. Potency, µM (titrated, usually from 37.8 µM), usual class: inhibitors. AID 540276. 300,000 compounds, 1.8% hits. Marburg virus pseudotyped entry inhibition, cell reporter; calls by dose curve; tested in HEK293 cells
HCV inh: inhibitors of hepatitis C virus infection; Huh7.5.1 HCVcc-Cre infection, luciferase reporter, 44 h; Potency, µM (top dose mostly 41.8 µM), actives largely listed as inhibitors; 340,000 compounds, 3.4% hits; AID 651820; active = well fitted inhibition curve with a large enough effect; inconclusive = small, poorly fitted or top-dose-only effect, or another doubt; inactive = no such curve, though single readings can be large or run the other way
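Infectious HCV cell culture screen: compound-treated cells (1,000/well, pre-plated 4 h) are infected with HCVcc-Cre at roughly 0.5 moi and grown 44 h. Infection is quantified by luciferase signal after 15 min substrate incubation at room temperature.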
Large screens that a line does not name were inactive.

COC(=O)[C@@H]1CCCN1C(=O)c1c(OC)cc(=O)n2c1CCN(Cc1ccc3c(c1)OCCO3)CC2	none (no result: HCMV antiviral, Lassa entry inh, MARV entry inh, HCV inh)
CCCCC1CC2=C(C(=O)OC(C)(C)O2)C(c2ccc(F)cc2)O1 (stereo not given)	none (no result: Lassa entry inh, MARV entry inh, HCV inh)
COc1ccc(C(=O)N=c2c(C#N)cc3c(=O)n4cccc(C)c4nc3n2Cc2ccco2)cc1	none (no result: FMDV inh, HCMV antiviral, Lassa entry inh, HCV inh)
CCOc1ccc(-n2c(C)nc3c(cnn3-c3ccc(Cl)cc3)c2=O)cc1	none
Cc1cc2nc(/C=C/c3cccnc3)[nH]c2cc1C	HCMV antiviral -92 (no result: Lassa entry inh, MARV entry inh)
CCOC(=O)c1cccc(NC(=O)C(C)n2nc(C)c3c(C)n(-c4ccccc4)nc3c2=O)c1 (stereo not given)	FMDV inh inconclusive (no result: MARV entry inh, HCV inh)
CCCCOc1ccc(NC(=O)c2cc(F)c(F)cc2Cl)cc1	MARV entry inh inconclusive, HCV inh inconclusive
O=C(N/N=C/c1ccc([N+](=O)[O-])s1)c1cccc(Br)c1	FMDV inh inconclusive, HCMV antiviral -69.1, MARV entry inh inconclusive, HCV inh inconclusive
COc1cccc(-n2c(-c3ccco3)nc3c(cnn3-c3ccccc3C)c2=O)c1	FMDV inh 14µM, Lassa entry inh inconclusive, MARV entry inh inconclusive (no result: HCV inh)
COc1ccc2cc(C(=O)C3CCCN(Cc4cnc(C)s4)C3)ccc2c1 (stereo not given)	HCMV antiviral -78, Lassa entry inh inconclusive, HCV inh 11µM
COC(=O)C(c1ccccc1)(c1cn(C)c2ccccc12)C(Nc1ccc(OC)cc1)c1ccccc1 (stereo not given)	none (no result: FMDV inh, Lassa entry inh, MARV entry inh, HCV inh)
Cn1c(N/N=C/c2cccs2)nc2c1c(=O)n(Cc1ccccc1)c(=O)n2C	FMDV inh inconclusive, MARV entry inh inconclusive, HCV inh inconclusive
O=c1[nH]c2ccccc2n1C1CCN(C(c2ccnc3ccccc23)c2nnnn2-c2ccc3c(c2)OCCO3)CC1 (stereo not given)	HCMV antiviral -75.7 (no result: Lassa entry inh, MARV entry inh, HCV inh)
Cc1cc(C)n2nc(CNS(=O)(=O)c3cccc([N+](=O)[O-])c3)nc2n1	none
COc1ccc(-n2nnnc2C(CCSC)N2CCC(n3c(=O)[nH]c4ccccc43)CC2)cc1 (stereo not given)	none (no result: Lassa entry inh, MARV entry inh, HCV inh)
CC[C@H]1CC2CN3CCc4c([nH]c5cc(OC)ccc45)[C@](C(=O)OC)(C2)[C@H]13	HCV inh 35µM (no result: HCMV antiviral, Lassa entry inh, MARV entry inh)
COc1ccc(C(=O)N(C)C2CCCN(Cc3ccccc3F)C2)cc1OC (stereo not given)	none
COc1ccc(CCNC(=O)c2cc3c(=O)n4cccc(C)c4nc3n(Cc3ccco3)c2=N)cc1OC	FMDV inh inconclusive, MARV entry inh inconclusive, HCV inh 11µM
Cc1cc(Cl)ccc1OC(C)C(=O)Nc1ccccc1N1CCOCC1 (stereo not given)	FMDV inh inconclusive, Lassa entry inh inconclusive, MARV entry inh inconclusive, HCV inh 10µM
Cc1cc(NC(=O)CCCS(=O)(=O)c2nc(-c3cccs3)cc(C(F)(F)F)n2)no1	FMDV inh inconclusive, Lassa entry inh inconclusive, MARV entry inh inconclusive, HCV inh 11µM
COC(=O)c1cc(-c2ccc(NC(C)=O)cc2)nc2ccccc12	HCMV antiviral -68, Lassa entry inh inconclusive, MARV entry inh inconclusive, HCV inh inconclusive
CC(C)c1ccc(C(=O)Nc2cccnc2)cc1	Lassa entry inh inconclusive, MARV entry inh 4µM
CN(C)c1cccc(C(=O)N(C)C2CCCN(Cc3ccccc3F)C2)c1 (stereo not given)	HCMV antiviral -71 (no result: Lassa entry inh, MARV entry inh)
Cc1ccc2cc(NC(=O)Cc3ccccc3)ccc2n1	none (no result: Lassa entry inh, MARV entry inh)
Cc1cc(OCC(=O)N2CCOCC2)c(C(C)C)cc1Cl	none
Cc1ccc(C(=O)NCCSC2CCCCC2)cc1S(=O)(=O)Nc1ccccc1	HCMV antiviral -75, Lassa entry inh inconclusive, MARV entry inh inconclusive, HCV inh inconclusive (no result: FMDV inh)
Cc1nn(Cc2ccccc2)c(C)c1C(=O)OCC(=O)c1cc(C)n(CC(F)(F)F)c1C	Lassa entry inh 1.8µM, MARV entry inh inconclusive, HCV inh 8.9µM
C[C@]12c3[nH]c4ccc(Cl)cc4c3CCN1C(=O)[C@@H](CC(=O)NCCN1CCOCC1)C[C@@H]2C(=O)N1CCCCC1	none (no result: Lassa entry inh)
COc1cc(/C=C2\SC(c3ccc(C)cc3)=NC2=O)cc(OC)c1O	HCMV antiviral -75
Cc1ccc(C2Oc3ccccc3C3=C2C(c2cccs2)n2ncnc2N3)cc1 (stereo not given)	Lassa entry inh inconclusive, MARV entry inh inconclusive, HCV inh 13µM
CC(C)Oc1ccc(C(=O)NC(=S)Nc2ccc(CN3CCOCC3)cc2)cc1	FMDV inh inconclusive, MARV entry inh inconclusive, HCV inh inconclusive
CC(C)(C)C1CCC(OC(=O)C[N+]2(C)CCCCC2)CC1 (stereo not given)	HCMV antiviral -62.5
O=C(Cc1ccc(Cl)cc1)NC(=S)Nc1ccccc1N1CCOCC1	MARV entry inh inconclusive, HCV inh inconclusive
COc1ccc(C(c2nnnn2-c2ccc3c(c2)OCCO3)N2CCC(n3c(=O)[nH]c4ccccc43)CC2)cc1 (stereo not given)	HCMV antiviral inconclusive (no result: Lassa entry inh, MARV entry inh, HCV inh)
CN(Cc1ccccc1)C(=O)Cn1c(=O)oc2cc(S(=O)(=O)NCc3ccccc3)ccc21	HCMV antiviral -71.0, HCV inh 14.1µM (no result: Lassa entry inh)
Cn1c(=O)c2c(nc(N/N=C/c3ccc(OC(=O)c4ccco4)cc3)n2Cc2ccccc2)n(C)c1=O	FMDV inh 12.6µM, Lassa entry inh 10µM, MARV entry inh inconclusive, HCV inh inconclusive
NS(=O)(=O)c1ccc(CCNc2ncnc3c2c(-c2ccccc2)cn3-c2ccc(F)cc2)cc1	FMDV inh 16µM, Lassa entry inh inconclusive, MARV entry inh inconclusive, HCV inh 11µM
COc1ccc2nc(Nc3nc(CSc4nc5ccccc5[nH]4)cc(=O)[nH]3)nc(C)c2c1	FMDV inh inconclusive, HCMV antiviral -98, Lassa entry inh inconclusive, MARV entry inh 11µM, HCV inh 14µM
Cc1ccc(N2CCN(C(=O)Cn3ncc4c([nH]c5ccc(C)cc54)c3=O)CC2)c(C)c1	none (no result: MARV entry inh, HCV inh)
COc1ccc(C2C(C)C(=O)C(C)C(c3ccc(OC)cc3)N2N=O)cc1 (stereo not given)	none
O=C(COC(=O)CC1CCS(=O)(=O)C1)Nc1ccc(F)cc1 (stereo not given)	none (no result: Lassa entry inh, MARV entry inh)
Nc1ccc(-c2ccc3ccccc3n2)cc1	Lassa entry inh inconclusive, MARV entry inh 6.3µM (no result: FMDV inh, HCMV antiviral, HCV inh)
CN1CCN(Cc2c(O)ccc3cc(Br)ccc23)CC1	HCMV antiviral -69, MARV entry inh inconclusive
O=C(Nc1cccnc1)c1ccc(NC(=O)c2ccco2)cc1	HCMV antiviral -103
CCN(CC)C(=O)c1sc2nc(-c3cccs3)cc(-c3ccc(Cl)cc3)c2c1N	MARV entry inh inconclusive, HCV inh inconclusive
COc1ccccc1NS(=O)(=O)c1cc(C(=O)NCc2ccco2)ccc1C	none
CC(=O)c1ccc(N2CCN(C(=O)CS(=O)(=O)c3cccc4nsnc34)CC2)cc1	none (no result: MARV entry inh, HCV inh)
O=C(N/N=C/c1ccc([N+](=O)[O-])s1)c1ccncc1	MARV entry inh inconclusive, HCV inh inconclusive (no result: HCMV antiviral)
CCSC1=C(C#N)[C@@H](c2cccs2)C(C(=O)OC)=C(C)N1	none (no result: FMDV inh, HCMV antiviral, Lassa entry inh, HCV inh)
CCOP(=O)(OCC)C(Nc1ccccn1)c1ccccc1 (stereo not given)	none
c1ccc(CC2CCN(c3ncnc4sccc34)CC2)cc1	FMDV inh inconclusive, HCMV antiviral -85, HCV inh 4µM
O=C(CCS(=O)(=O)c1nc(-c2cccs2)cc(C(F)(F)F)n1)Nc1cccc(O)c1	FMDV inh 22µM, HCMV antiviral -99, MARV entry inh inconclusive (no result: HCV inh)
COc1ccc(-n2nnnc2C(CCc2ccccc2)N2CCC(n3c(=O)[nH]c4ccccc43)CC2)cc1 (stereo not given)	FMDV inh 28.2µM, HCMV antiviral -94.8 (no result: Lassa entry inh, MARV entry inh, HCV inh)
CC(=O)Nc1ccc(-c2cc(C(=O)O)c3cc4ccccc4cc3n2)cc1	none (no result: Lassa entry inh, MARV entry inh, HCV inh)
